Assay [1] concerns the target Lysosomal acid glucosylceramidase (Homo sapiens) (UniProt P04062). The assay is described as follows: Glucocerebrosidase-p2 (AID 348; in the data active = potency below about 10 µM; also: potency is read from the fitted curve at half-maximal effect). Particulars: purified GBA, blue fluorogenic substrate, 40 min. Put shortly:
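Compounds titrated from 0.6 nM upwards against 0.2 nM enzyme in pH 5.9 citric acid/KH2PO4, taurocholate, tween-20; blue fluorogenic substrate 80 uM, 40 min room temperature, stopped and read Ex 365/Em 440 for AC50.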

Assay [2] is described as follows: AP1 Signaling Pathway (AID 357).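 Also: ME-180 reporter cells stimulated with EGF at its EC50 level; % is scaled to controls: 0 for no effect and ±100 for the full control effect.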 The following applies: ME-180 AP-1-bla reporter, EGF-induced, beta-lactamase ratio, 5 h; at 7.69 µM (top of the series) unless noted. Put shortly: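 First, ME-180 AP-1-bla cells were cultured overnight at 37 °C in low-serum Opti-MEM. Next, titrated compounds with EC50 EGF were incubated 5 hours. Finally, CCF4 was added for 2.5 hours and the 460/530 nm ratio recorded.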

The target in assay [3] is Cytochrome P450 1A2 (Homo sapiens) (UniProt P05177). The assay is described as follows: p450-cyp1a2 (AID 410; calls by dose curve; also: potency is read from the fitted curve at half-maximal effect;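 as to activity change, negative = inhibition: -100% = full effect of reference inhibitor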). The following applies: recombinant CYP1A2, luciferin-ME demethylation, luminescence; series mostly up to 57 µM. Summed up:
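Inhibition was calculated relative to 57 uM furafylline (full inhibition). The reaction used human CYP1A2 at 20nM with Luciferin-ME at its Km, 100uM, driven by an NADPH-regenerating system for 60 min at room temperature.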

A short description of assay [4]: NFAT Signaling Pathway (AID 444).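 Also: carbachol stimulus at about its EC50 of 1 µM final; % is scaled to controls: 0 for no effect and ±100 for the full control effect.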 The following applies: Jurkat NFAT-bla M1, carbachol, beta-lactamase ratio, 5 h; at 7.69 µM (top of the series) unless noted. Summed up: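 Read-out: CCF4 FRET ratio (460 nm/530 nm) after 1 h RT dye loading, used for %activity and AC50 from titration series. Cells: Jurkat NFAT-β-lactamase/M1 line, treated with compound plus 1 uM carbachol for 5 h, 37 °C.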

The nature of assay [5]: Stat Signaling Pathway (AID 446).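 Also: ME-180 cervical cancer cells given 40 pM IL-6 alongside compound; SIE-controlled beta-lactamase reporter measured as 460/530 nm FRET emission ratio; % is scaled to controls: 0 for no effect and ±100 for the full control effect.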 The following applies: ME-180 SIE beta-lactamase reporter, IL-6 stimulated, 5 h; at 7.69 µM (top of the series) unless noted. Summed up: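 ME-180 SIE-bla cells; overnight plating; cpd + IL-6 40 pM, 5 h, 37 C; LiveBLAzer 2.5 h RT; 460/530 nm emission ratio. Normalized to 300 pM IL-6 and 125 nM JAK inhibitor controls.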
Assay [6] deals with Glucocorticoid receptor (Homo sapiens) (UniProt P04150). The assay is described as follows: GR-EFC Redistribution (AID 451; calls by dose curve; also: potency is read from the fitted curve at half-maximal effect). The following applies: CHO-K1 GR-EFC translocation, beta-gal luminescence, 2 h. Put shortly: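 Translocation of GR-ED fusion to nuclear EA restores b-gal, read by luminescence after 1 h room-temperature detection. Engineered CHO-K1 biosensor cells, 1,000/well, exposed 2 h at 37 C to titrations up to 46 uM final.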
Glucocorticoid receptor (Homo sapiens), sequence (P04150 whole entry, looked up, the tested form may be a part): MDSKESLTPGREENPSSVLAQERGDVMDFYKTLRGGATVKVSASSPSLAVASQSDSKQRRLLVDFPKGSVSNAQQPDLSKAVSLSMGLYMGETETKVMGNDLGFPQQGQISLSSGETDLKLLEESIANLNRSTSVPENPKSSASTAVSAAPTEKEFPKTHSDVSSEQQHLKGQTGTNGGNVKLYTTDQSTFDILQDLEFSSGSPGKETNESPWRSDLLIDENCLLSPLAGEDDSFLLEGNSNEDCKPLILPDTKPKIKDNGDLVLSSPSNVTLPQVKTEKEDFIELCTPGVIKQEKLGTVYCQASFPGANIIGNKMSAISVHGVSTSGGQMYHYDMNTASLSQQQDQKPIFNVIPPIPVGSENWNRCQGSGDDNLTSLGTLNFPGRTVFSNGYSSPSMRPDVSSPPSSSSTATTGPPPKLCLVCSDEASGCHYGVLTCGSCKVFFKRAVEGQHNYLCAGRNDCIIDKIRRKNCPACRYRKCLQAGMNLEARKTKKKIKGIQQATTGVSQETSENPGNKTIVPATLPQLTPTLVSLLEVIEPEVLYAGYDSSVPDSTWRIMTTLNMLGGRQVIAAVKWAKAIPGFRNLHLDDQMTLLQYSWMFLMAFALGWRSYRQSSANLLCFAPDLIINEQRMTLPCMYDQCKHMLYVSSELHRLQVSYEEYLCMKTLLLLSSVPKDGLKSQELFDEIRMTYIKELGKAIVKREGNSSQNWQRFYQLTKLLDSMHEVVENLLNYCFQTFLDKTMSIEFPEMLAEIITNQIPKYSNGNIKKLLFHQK

Assay [7] deals with Mitogen-activated protein kinase 10 (Mus musculus) (UniProt Q61831). In words: JNK3 AlphaScreen Assay (AID 530).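 Also: kinase came from lysate of stimulated human HepG2 cells; signal reports phosphorylation of biotinylated GST-cJun 1-79 at Ser73 with 10 µM ATP; % is scaled to controls: 0 for no effect and ±100 for the full control effect.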 Particulars: JNK3 lysate, c-Jun phosphorylation; series mostly up to 57.1 µM. Summed up:
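Room-temperature AlphaScreen kinase assay; pre-activated HepG2 lysate as JNK3 source, biotin-GST-cJun(1-79) substrate, 10 uM ATP, compound 15 min preincubation.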

Assay [8] concerns the target 3',5'-cyclic-AMP phosphodiesterase 4B (Homo sapiens) (UniProt Q07343). In words: qHTS Assay for Inhibitors of PDE-IV (AID 607; active = well fitted activation curve with a large enough effect in the main read-out, with a control signal flat, not every such curve was filed as active; also: % of control where 0% means no effect). Particulars: HEK293 ACTOne CNG channel cells, membrane potential fluorescence; series mostly up to 22.9 µM. Put shortly: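 ACTOne HEK293 cells carry a modified cAMP-gated CNG channel and express endogenous PDE4; plated 1000 cells/well, compounds up to 22.9 uM final. Membrane-potential dye fluorescence (ex 535/em 590) was read; parental cells received 10 uM forskolin + 100 uM RO 20-1724.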

Assay [9] has as its target Cytochrome P450 3A4 (Homo sapiens) (UniProt P08684). The assay is described as follows: qHTS Assay for Inhibitors and Substrates of Cytochrome P450 3A4 (AID 884; active = well fitted curve in the direction sought with a large enough effect; an effect the other way counts as inactive or inconclusive; also: nearly all actives have a fitted effect of over 50% in size; also: potency is read from the fitted curve at half-maximal effect). The following applies: recombinant CYP3A4, Luciferin-PPXE luminescence; series mostly up to 57.1 µM. Put shortly: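 20 nM human CYP3A4 with 25 uM Luciferin-PPXE (at KM) in 200 mM KPO4, preincubated 10 min with compound; NADPH regeneration started a 60 min RT reaction. Luciferin detected by luminescence, normalized to 57 uM ketoconazole as full inhibition.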

Assay [10] has the same target. In words: qHTS Assay for Activators of Cytochrome P450 3A4 (AID 885; active = well fitted curve in the direction sought with a large enough effect; an effect the other way counts as inactive or inconclusive; also: nearly all actives have a fitted effect of over 65% in size; also: potency is read from the fitted curve at half-maximal effect). The following applies: recombinant CYP3A4, Luciferin-PPXE luminescence, 60 min; series mostly up to 57.1 µM. Summed up:
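20nM CYP3A4 + 25uM Luciferin-PPXE (=KM), 200mM KPO4; cpd 10 min RT; NADPH regen, 60 min RT; stop w/ detection buffer, 20 min; luminescence. Normalized to 57 uM ketoconazole.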

Assay [11] is described as follows: qHTS Assay for Lipid Storage Modulators (AID 1519; calls by dose curve). Particulars: Drosophila S3 cells, BODIPY lipid droplet/cell ratio, laser cytometry, cells loaded with oleic acid; for activity change, negative = inhibition: at 57.5 µM (top of the series). Put shortly:
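Cells seeded at 5,000 per well were treated with compounds over a concentration series and loaded with oleic acid (400 uM, as added). Lipid droplet fluorescence (488 nm excitation, 500-530 nm channel) was read by laser-scanning cytometry and normalized to 20 uM Triacsin C.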

Assay [12] in a line: Primary qHTS for small molecule stabilizers of the endoplasmic reticulum resident proteome: Secreted ER Calcium Modulated Protein (SERCaMP) assay (AID 1508630; active = well fitted curve in the direction sought with a large enough effect; an effect the other way counts as inactive or inconclusive; also: % is scaled to controls: 0 for no effect and ±100 for the full control effect). The following applies: SH-SY5Y GLuc-SERCaMP (Gaussia luciferase released on ER calcium loss) secretion, thapsigargin, luminescence; series mostly up to 38.4 µM. Put shortly:
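GLuc-SERCaMP-expressing SH-SY5Y cells, pretreated 16 h with compound, are challenged with thapsigargin to empty ER calcium stores; after 4 h, coelenterazine is added directly to the medium and luminescence is imaged.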

Assay [13] has as its target Cytochrome P450 2C9 (Homo sapiens) (UniProt P11712). In words: qHTS Assay for Inhibitors and Substrates of Cytochrome P450 2C9 (AID 883; active = well fitted curve in the direction sought with a large enough effect; an effect the other way counts as inactive or inconclusive; also: potency is read from the fitted curve at half-maximal effect; nearly all actives have a fitted effect of over 60% in size). Particulars: recombinant CYP2C9, luciferin-H luminescence, 60 min; series mostly up to 57.1 µM. Summed up:
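Luminescent read-out of deoxyluciferin hydroxylation, normalized to 57uM sulphaphenazole (AC100). Reaction: 10nM enzyme, 100uM Luciferin-H (equal to KM), 25mM KPO4, 10 min compound preincubation, then 60 min with NADPH regeneration, both at 37C.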

Assay [14] has as its target Cytochrome P450 2D6 (Homo sapiens) (UniProt P10635). The assay is described as follows: qHTS Assay for Inhibitors and Substrates of Cytochrome P450 2D6 (AID 891; active = well fitted curve in the direction sought with a large enough effect; an effect the other way counts as inactive or inconclusive; also: potency is read from the fitted curve at half-maximal effect; nearly all actives have a fitted effect of over 60% in size). The following applies: recombinant CYP2D6, luciferin-ME EGE luminescence; series mostly up to 57.1 µM. Put shortly: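 Human CYP2D6 (5 nM) with 30 uM Luciferin-ME EGE (at Km) in 100 mM KPO4, compound preincubated 10 min, then NADPH regeneration system for 60 min at room temperature. Luciferin read by luminescence; normalized to 1.43 uM quinidine.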

The target in assay [15] is Cytochrome P450 2C19 (Homo sapiens) (UniProt P33261). In words: qHTS Assay for Inhibitors and Substrates of Cytochrome P450 2C19 (AID 899; active = well fitted curve in the direction sought with a large enough effect; an effect the other way counts as inactive or inconclusive; also: potency is read from the fitted curve at half-maximal effect; nearly all actives have a fitted effect of over 60% in size). The following applies: recombinant CYP2C19, luciferin-H EGE luminescence; series mostly up to 57.1 µM. Put shortly: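 Luminescence readout of luciferin formed from 10uM Luciferin-H EGE (KM level) by 5 nM CYP2C19 in 50mM KPO4. 60 min NADPH-driven reaction at 37C after 10 min compound preincubation; data scaled to 57uM ketoconazole inhibition.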
Cytochrome P450 2C19 (Homo sapiens), sequence (P33261 whole entry, looked up): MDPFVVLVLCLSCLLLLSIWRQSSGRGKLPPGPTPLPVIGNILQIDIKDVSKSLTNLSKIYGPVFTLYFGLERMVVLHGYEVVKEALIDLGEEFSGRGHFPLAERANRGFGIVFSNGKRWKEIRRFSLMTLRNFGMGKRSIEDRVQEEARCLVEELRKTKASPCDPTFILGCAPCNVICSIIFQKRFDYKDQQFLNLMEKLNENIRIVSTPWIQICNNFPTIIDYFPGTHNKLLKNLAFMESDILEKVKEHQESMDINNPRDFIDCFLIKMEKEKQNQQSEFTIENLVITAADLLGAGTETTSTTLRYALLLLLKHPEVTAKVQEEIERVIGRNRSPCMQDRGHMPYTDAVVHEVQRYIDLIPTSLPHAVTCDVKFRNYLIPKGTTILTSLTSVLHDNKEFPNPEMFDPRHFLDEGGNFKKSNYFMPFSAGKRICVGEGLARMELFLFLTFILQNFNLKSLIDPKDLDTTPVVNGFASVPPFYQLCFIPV

Where [16] appears, read: measured here: cell count channel max response.
Setting [17] is: measured here: lipid channel max response.

Each structure is given as a SMILES string. Records with an inconclusive call do not appear. The source made the active and inactive calls. Unless noted, calls follow the shape of the dose curve; as a rule, active = well fitted curve in either direction with a large enough effect (not every such curve was filed as active); inconclusive = small, poorly fitted or top-dose-only effect, or another doubt; inactive = flat fitted curve, though single readings scatter. Bounds are passed on as bounds.

Cytochrome P450 3A4 (Homo sapiens), sequence (P08684 whole entry, looked up): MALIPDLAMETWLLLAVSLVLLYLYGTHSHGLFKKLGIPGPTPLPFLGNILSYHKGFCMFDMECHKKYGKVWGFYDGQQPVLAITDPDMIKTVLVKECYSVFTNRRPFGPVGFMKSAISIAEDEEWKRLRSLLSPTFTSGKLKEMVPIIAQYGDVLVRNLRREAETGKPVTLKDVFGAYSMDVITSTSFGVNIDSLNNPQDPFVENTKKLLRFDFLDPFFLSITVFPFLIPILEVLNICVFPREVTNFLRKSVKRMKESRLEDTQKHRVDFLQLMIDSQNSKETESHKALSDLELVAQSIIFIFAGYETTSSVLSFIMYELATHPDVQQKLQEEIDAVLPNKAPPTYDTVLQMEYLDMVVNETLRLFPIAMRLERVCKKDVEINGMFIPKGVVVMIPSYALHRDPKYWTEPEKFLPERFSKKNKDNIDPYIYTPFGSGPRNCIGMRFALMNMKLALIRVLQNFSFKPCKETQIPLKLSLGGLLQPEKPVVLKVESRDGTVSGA
Lysosomal acid glucosylceramidase (Homo sapiens), sequence (P04062 whole entry, looked up): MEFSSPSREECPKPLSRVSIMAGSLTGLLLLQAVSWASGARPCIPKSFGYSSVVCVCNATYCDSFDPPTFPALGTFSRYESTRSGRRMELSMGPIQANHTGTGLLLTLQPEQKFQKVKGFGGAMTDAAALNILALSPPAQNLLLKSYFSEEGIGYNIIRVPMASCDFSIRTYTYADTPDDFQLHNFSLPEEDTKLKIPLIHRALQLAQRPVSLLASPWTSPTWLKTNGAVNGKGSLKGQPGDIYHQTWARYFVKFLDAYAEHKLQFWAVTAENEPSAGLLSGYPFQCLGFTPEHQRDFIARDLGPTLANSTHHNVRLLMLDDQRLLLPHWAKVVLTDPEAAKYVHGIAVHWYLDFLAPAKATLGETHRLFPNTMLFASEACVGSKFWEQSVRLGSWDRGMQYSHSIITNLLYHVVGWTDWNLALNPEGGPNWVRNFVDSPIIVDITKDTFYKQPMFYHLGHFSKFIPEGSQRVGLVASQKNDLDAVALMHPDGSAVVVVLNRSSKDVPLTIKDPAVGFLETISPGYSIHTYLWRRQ
3',5'-cyclic-AMP phosphodiesterase 4B (Homo sapiens), sequence (Q07343 whole entry, looked up): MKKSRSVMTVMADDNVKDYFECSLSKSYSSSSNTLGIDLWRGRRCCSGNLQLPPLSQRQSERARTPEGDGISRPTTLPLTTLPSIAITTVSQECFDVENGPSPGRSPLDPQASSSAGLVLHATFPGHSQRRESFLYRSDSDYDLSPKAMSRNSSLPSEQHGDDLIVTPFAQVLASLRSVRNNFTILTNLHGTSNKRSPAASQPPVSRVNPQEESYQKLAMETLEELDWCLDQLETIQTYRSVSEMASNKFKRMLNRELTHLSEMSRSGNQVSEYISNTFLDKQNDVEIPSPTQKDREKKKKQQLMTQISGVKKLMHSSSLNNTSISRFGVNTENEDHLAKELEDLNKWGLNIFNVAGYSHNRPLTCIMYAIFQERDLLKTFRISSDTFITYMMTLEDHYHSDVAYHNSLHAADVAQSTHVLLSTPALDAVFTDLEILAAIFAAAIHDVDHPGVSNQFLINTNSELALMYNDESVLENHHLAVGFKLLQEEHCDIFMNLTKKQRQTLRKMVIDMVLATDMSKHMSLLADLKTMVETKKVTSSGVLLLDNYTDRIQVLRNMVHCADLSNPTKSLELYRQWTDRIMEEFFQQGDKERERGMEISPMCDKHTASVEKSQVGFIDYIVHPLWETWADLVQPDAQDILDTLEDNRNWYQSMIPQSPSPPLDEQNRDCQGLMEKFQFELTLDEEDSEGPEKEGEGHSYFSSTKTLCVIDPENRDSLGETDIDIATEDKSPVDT
Cytochrome P450 1A2 (Homo sapiens), sequence (P05177 whole entry, looked up): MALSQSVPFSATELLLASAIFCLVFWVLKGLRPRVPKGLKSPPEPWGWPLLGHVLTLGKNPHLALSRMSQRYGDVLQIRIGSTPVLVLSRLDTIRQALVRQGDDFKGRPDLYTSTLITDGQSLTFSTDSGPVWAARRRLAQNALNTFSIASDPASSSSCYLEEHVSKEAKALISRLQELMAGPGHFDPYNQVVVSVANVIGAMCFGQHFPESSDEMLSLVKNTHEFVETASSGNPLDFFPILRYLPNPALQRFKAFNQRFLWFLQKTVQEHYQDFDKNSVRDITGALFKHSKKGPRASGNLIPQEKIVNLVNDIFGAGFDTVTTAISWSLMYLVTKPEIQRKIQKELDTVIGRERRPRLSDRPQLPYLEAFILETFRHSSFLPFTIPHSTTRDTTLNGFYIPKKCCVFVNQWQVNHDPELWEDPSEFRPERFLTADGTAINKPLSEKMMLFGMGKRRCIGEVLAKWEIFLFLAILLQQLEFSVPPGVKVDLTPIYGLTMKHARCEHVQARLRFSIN
Cytochrome P450 2C9 (Homo sapiens), sequence (P11712 whole entry, looked up): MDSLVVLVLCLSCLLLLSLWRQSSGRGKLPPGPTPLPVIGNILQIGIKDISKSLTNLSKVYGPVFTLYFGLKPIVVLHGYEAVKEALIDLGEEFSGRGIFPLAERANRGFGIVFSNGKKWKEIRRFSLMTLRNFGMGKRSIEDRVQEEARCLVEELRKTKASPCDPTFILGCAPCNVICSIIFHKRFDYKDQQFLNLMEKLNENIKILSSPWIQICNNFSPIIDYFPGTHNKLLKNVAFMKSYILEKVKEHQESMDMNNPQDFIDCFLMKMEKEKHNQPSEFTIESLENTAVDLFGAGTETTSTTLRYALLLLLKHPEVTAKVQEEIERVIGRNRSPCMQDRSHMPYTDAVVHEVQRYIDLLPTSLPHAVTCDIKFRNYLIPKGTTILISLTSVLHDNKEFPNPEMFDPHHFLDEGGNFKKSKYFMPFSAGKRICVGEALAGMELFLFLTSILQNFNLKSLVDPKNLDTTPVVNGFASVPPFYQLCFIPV
Cytochrome P450 2D6 (Homo sapiens), sequence (P10635 whole entry, looked up): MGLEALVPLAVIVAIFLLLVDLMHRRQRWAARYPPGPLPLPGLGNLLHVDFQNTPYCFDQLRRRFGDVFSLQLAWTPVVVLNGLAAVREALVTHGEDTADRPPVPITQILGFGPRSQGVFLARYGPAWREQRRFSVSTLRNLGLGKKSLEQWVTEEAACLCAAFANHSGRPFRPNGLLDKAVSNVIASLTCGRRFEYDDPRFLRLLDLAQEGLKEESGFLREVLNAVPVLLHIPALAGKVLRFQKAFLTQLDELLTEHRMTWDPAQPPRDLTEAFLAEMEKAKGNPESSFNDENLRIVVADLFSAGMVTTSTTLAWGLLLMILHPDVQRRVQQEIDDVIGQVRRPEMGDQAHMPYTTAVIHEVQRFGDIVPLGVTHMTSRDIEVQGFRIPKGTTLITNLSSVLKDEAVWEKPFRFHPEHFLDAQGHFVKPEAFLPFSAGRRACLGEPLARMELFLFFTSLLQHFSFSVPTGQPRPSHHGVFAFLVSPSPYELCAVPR

Take `Cc1noc(C)c1C(=O)N1CCC[C@@]2(CCN(C(=O)Nc3cccc(F)c3)C2)C1`: the results for the Potency in assay [1], in [6] and in assay [9] were > 11.4 µM (inactive), > 46 µM (inactive) and 5.01 µM (active), respectively. The activity change, negative = inhibition was -2.75% (inactive) in assay [2], 9.58% (inactive) in assay [4] and 3.82% (inactive) in [11]. Moreover, the Potency result in assay [3], in assay [8], in [10] and in assay [12] was “inactive” throughout. Also, in assay [5], the activity, negative = inhibition is 8.15% (inactive). The compound was classed as inactive in assay [7]. In addition, the max response in [11] (setting [16]) was 8.32%; in assay [11] (setting [17]), 13.6%.

As to `O=S(=O)(c1ccccc1)N1CCC2(CCN(C(c3ccccc3)c3ccccc3)CC2)CC1`, the Potency in assay [1] is > 11.4 µM (inactive); in assay [6], > 46 µM (inactive); in [13] it was 0.501 µM (active); in assay [10], 12.6 µM (active). For the same compound, the activity change, negative = inhibition in [2] is -13.4% (inactive); in assay [4] it was -19.9% (inactive); in assay [11], 6.93% (inactive). Besides, the Potency entry in assay [3], in [8] and in assay [12] was “inactive” throughout. Besides, the activity, negative = inhibition in [5] is -5.59% (inactive). The compound was called inactive in assay [7]. Moreover, the max response in assay [11] (setting [16]) worked out at 11.2%; in [11] (setting [17]) it was 22.7%.

For the compound `O=C(c1cc(C(F)(F)F)cc(C(F)(F)F)c1)N1CCC2(CCN(Cc3nccs3)CC2)CC1`, the Potency was > 11.4 µM (inactive) in assay [1] and > 46 µM (inactive) in assay [6]. In addition, the values for the activity change, negative = inhibition in [2], in assay [4] and in [11] were -2.3% (inactive), -17.7% (inactive) and 1.84% (inactive), respectively. Also, the Potency result in [3], in [8], in [9] and in assay [12] was “inactive” in each case. Further, the activity, negative = inhibition in [5] is -29.1% (inactive). In addition, the result in assay [7] was inactive. For the same compound, the max response was determined as 16.9% in assay [11] (setting [16]) and 21.6% in [11] (setting [17]).

On to `Cn1cccc1C(=O)N1CCC2(CC1)CCN(c1ccc(-c3ccccc3)cc1)CC2`, for which the Potency in [1] was > 11.4 µM (inactive); in assay [3], 20 µM (active); in assay [6], > 46 µM (inactive); in assay [10], 15.8 µM (active). For the same compound, the results for the activity change, negative = inhibition in [2], in assay [4] and in [11] were -19.9% (inactive), 11.4% (inactive) and -6.03% (inactive), respectively. Further, the activity, negative = inhibition in [5] was -10.4% (inactive). Moreover, the result in [7] was inactive. The Potency entry in assay [8], in [9] and in [12] was “inactive” in each case. Further, the max response in assay [11] (setting [16]) is -2.01%; in assay [11] (setting [17]) it was -7.47%.

For the compound `COCC(=O)N1CCC2(CC1)CN(C(c1ccccc1)c1ccccc1)C2`, the Potency in assay [1] is > 11.4 µM (inactive); in [6], > 46 µM (inactive); in [10], 25.1 µM (active). In addition, the activity change, negative = inhibition in [2] is 3.82% (inactive); in assay [4], 11.6% (inactive); in [11], 2.84% (inactive). The Potency result in [3], in assay [8], in assay [9] and in assay [12] was “inactive” throughout. Besides, the activity, negative = inhibition in [5] is -8.6% (inactive). Further, the result in assay [7] was inactive. Besides, the max response in assay [11] (setting [16]) is -11.5%; in assay [11] (setting [17]) it was -6.58%.

In the case of `O=C(c1cc(C(F)(F)F)cc(C(F)(F)F)c1)N1CCC[C@@]2(CCN(Cc3ccncc3)C2)C1`, the Potency in assay [1] is > 11.4 µM (inactive); in assay [3] it was 12.6 µM (active); in [6], > 46 µM (inactive); in [13], 0.0794 µM (active); in assay [9] it was 0.501 µM (active); in assay [14] it was 5.01 µM (active). Besides, in [15], the Potency was 0.199 µM (active). The activity change, negative = inhibition in assay [2] is -6.9% (inactive); in assay [4] it was -25.1% (inactive); in [11], 7.2% (inactive). Also, in [5], the activity, negative = inhibition was -8.97% (inactive). For the same compound, the compound was classed as inactive in assay [7]. The Potency entry in assay [8], in [10] and in [12] was “inactive” each time. Moreover, the max response amounted to 20.1% in [11] (setting [16]) and 28.8% in [11] (setting [17]).

The values above are taken from PubChem BioAssay (NCATS).
